# From PubChem BioAssay (EPA / NIEHS)
# Where “and” joins values, the source holds several entries; their conditions need not be identical. Equal values may be shown once. Inconclusive results are not listed. More than one record can exist for a structure, and the calls need not agree. Calls of active or inactive are those of the source. How the source made its calls, unless noted: active means hit-call score of the fitted dose curve at least 0.9, where 1 is the maximum; inactive means score below 0.9.
# How the values were obtained:
# [1] = CCTE_Padilla_ZF_144hpf_TERATOSCORE: (Legacy) CCTE's 144 Hour Post-fertilization zebrafish Assay Teratoscore, Padilla Lab (AID 2283679);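 on AC50: zebrafish embryos with chorions exposed by immersion from 6-8 hpf to 5 dpf with daily renewal; teratogenicity score from eye scoring of death hatching and malformations at 144 hpf; higher score means more developmental defects relative to DMSO baseline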
# Outline: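 Larvae scored by eye at 144 hpf for death, hatching and malformations after a day in clean Hanks'. Before that, daily-renewed exposure at 80 uM (0.4% DMSO, 26C) from roughly 6-8 hpf through 5 dpf, 4 embryos per chemical.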
# [2] = STM_H9_OrnithineISnorm_perc: Stemina devTOX quickPredict H9 human embryonic stem cell (hESC)-based Assay for Ornithine (ORN) Metabolite Biomarker, Normalized (AID 2283712);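 further: ornithine released into spent medium during last day measured by mass spectrometry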
# Outline: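 Metabolite endpoint from spent media of pluripotent H9 cells treated 72 h with daily re-feeding; ornithine measured by UPLC-HRMS against its 13C spike-in and referenced to the median 0.1% DMSO vehicle response.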
# [3] = STM_H9_CystineISnorm_perc: Stemina devTOX quickPredict H9 human embryonic stem cell (hESC)-based Assay for Cystine (CYSS) Metabolite Biomarker, Normalized (AID 2283713)
# Outline: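 Normalized cystine level in conditioned medium from the final 24h of a 72h treatment of pluripotent H9 cells (daily media and compound renewal). Quantified by UPLC-HRMS with C13-labeled internal standard; scaled to median of 0.1% DMSO vehicle wells.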
# [4] = CEETOX_H295R_MTT_cell_viability: Viability Assessment in the CeeTox HT-H295R MTT Assay (AID 2283718)
# Outline: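 Human H295R adrenal cells, prestimulated 48 h with 10 uM forskolin, were exposed 48 h to chemicals in 0.1% DMSO. Viability was measured in the same wells by MTT (0.5 mg/ml, 4 h, 37 C), absorbance 570/650 nm, as percent of controls.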
# [5] = Tanguay_ZF_120hpf_ActivityScore_legacy: (Legacy) Oregon State University Tanguay Lab 120 Hour Post-fertilization zebrafish Assay Score for Activity (AID 2283742; active means hit-call score of the fitted dose curve at least 0.9, where 1 is the maximum)
# Outline: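 Dechorionated 5D embryos, one per well, static exposure 6–120 hpf, 28C, sealed and dark; final DMSO 0.64% (vol/vol). Brightfield binary scoring of mortality plus 18 endpoints; gain-of-signal fit versus DMSO baseline.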
# [6] = biological target: Luciferin 4-monooxygenase (Photinus pyralis) (UniProt P08659); test: CCTE_Simmons_QuantiLum_inhib_2: CCTE's Firefly Luciferase Inhibition Assay, Simmons Lab (AID 2283767; active means hit-call score of the fitted dose curve at least 0.9, where 1 is the maximum;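 on AC50: potency for inhibitors that lower luciferase luminescence relative to DMSO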)
# Outline: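 Eight-point titrations of each chemical, 5 nM–87.5 uM final in 0.5% DMSO, were run in three biological replicates against recombinant luciferase for 30 min at 37C. Bioluminescence signal loss, read on reagent injection, gave the inhibition endpoint.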
# [7] = ArunA_CellTiter_hNC: Viability Assessment in the ArunA Biomedical's Oris Neural Crest (hNC) Cell Migration Assay (AID 2283752; active means hit-call score of the fitted dose curve at least 0.9, where 1 is the maximum)
# Outline: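 Cytotoxicity endpoint run alongside the migration assay: neural crest cells on Matrigel, 60,000 per well, preincubated 16 h at 37C, treated 72 h; CellTiter Aqueous One signal loss relative to DMSO.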
# [8] = ArunA_CellTiter_hNP: Viability Assessment in the ArunA Biomedical's Oris Neural Crest (hNC) Cell Migration Assay (AID 2283753; active means hit-call score of the fitted dose curve at least 0.9, where 1 is the maximum)
# Outline: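 Viability read with CellTiter 96 Aqueous One after 72 h chemical exposure of human hNP1 neuroprogenitors, which were plated on Matrigel in LIF/bFGF medium 16 h beforehand. Endpoint fitted in positive direction relative to DMSO.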
# [9] = ArunA_Migration_hNP: ArunA Biomedical's Oris Neuroprogenitor (hNP) Cell Migration Assay (AID 2283754; active means hit-call score of the fitted dose curve at least 0.9, where 1 is the maximum)
# Outline: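 Readout is calcein-AM fluorescence (ex494/em517) of cells migrating into the detection zone, relative to DMSO. hNP1 cells (H9-derived) grown on Matrigel behind stoppers 16 h, then stoppers pulled and chemical applied 72 h; cytochalasin D as control.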
# [10] = ArunA_Migration_hNC: ArunA Biomedical's Oris Neural Crest (hNC) Cell Migration Assay (AID 2283755; active means hit-call score of the fitted dose curve at least 0.9, where 1 is the maximum)
# Outline: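 Calcein-AM fluorescence (ex494 nm/em 517 nm) in the stopper-defined detection zone quantifies migration of hNC cells after 72 h chemical exposure; 60,000 cells/well plated on Matrigel with LIF and bFGF, 16 h pre-incubation. DMSO baseline.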
# [11] = ArunA_NOG_NucleusCount: ArunA Biomedical's Neurite Outgrowth (NOG) Assay for Nucleus Count (AID 2283756; active means hit-call score of the fitted dose curve at least 0.9, where 1 is the maximum)
# Outline: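 Viable neuron count, from Hoechst nuclei passing size and intensity gates, imaged at 20x on differentiated H9-derived human neurons. Exposure lasted 48 h from seeding; activity was scored relative to DMSO.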
# [12] = ArunA_NOG_NeuriteLength: ArunA Biomedical's Neurite Outgrowth (NOG) Assay for Neurite Length (AID 2283757; active means hit-call score of the fitted dose curve at least 0.9, where 1 is the maximum)
# Outline: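 Total neurite length per neuron, from traced βIII-tubulin-labelled processes longer than 10 um on viable Hoechst-gated cells, was scored as decrease from DMSO. Cells were hESC (H9)-derived neurons given 48 h chemical exposure immediately after seeding.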
# [13] = ArunA_NOG_NeuritesPerNeuron: ArunA Biomedical's Neurite Outgrowth (NOG) Assay for Neurites Per Neuron (AID 2283758; active means hit-call score of the fitted dose curve at least 0.9, where 1 is the maximum)
# Outline: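 Differentiated human H9-derived neurons exposed to chemicals for 48 h from seeding, then stained with Hoechst and βIII-tubulin/DyLight 488. Automated imaging counted neurites (processes >10 um) per valid neuron; loss of signal versus DMSO scored.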
# [14] = ArunA_NOG_BranchPointsPerNeurite: ArunA Biomedical's Neurite Outgrowth (NOG) Assay for Branch Points Per Neurite (AID 2283759; active means hit-call score of the fitted dose curve at least 0.9, where 1 is the maximum)
# Outline: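 Automated image analysis traced neurites (processes >10 um) from valid cell bodies after Hoechst and βIII-tubulin staining. hNN cells from H9 embryonic stem cells, 48 h exposure. Fitted bidirectionally against DMSO.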
# [15] = system: zebrafish Androgen Receptor (AR), gene 100005148; test: ATG_zfAR_XSP1: Attagene TRANS-FACTORIAL Multi-Species (XSP1) HepG2 Assay for zebrafish Androgen Receptor (AR) (AID 2283771; active means hit-call score of the fitted dose curve at least 0.9, where 1 is the maximum)
# Outline: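 Gain-of-signal versus DMSO was measured as reporter transcripts quantified by RT-PCR, fluorescent labelling and capillary electrophoresis after 24 h chemical exposure. The cells were HepG2 expressing a chimeric zebrafish AR-GAL4, co-stimulated with 3 nM 6-alpha-fluorotestosterone.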
# [16] = biological target: zebrafish Estrogen Receptor (ESR1), esr1 (gene 259252) (UniProt P57717); test: ATG_zfER1_XSP1: Attagene TRANS-FACTORIAL Multi-Species (XSP1) HepG2 Assay for zebrafish Estrogen Receptor (ESR1) (AID 2283772; active means hit-call score of the fitted dose curve at least 0.9, where 1 is the maximum)
# Outline: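 Trans-activation readout: transfected zebrafish ER-Gal4 drives a UAS reporter in human HepG2 liver cells. After 24 h compound exposure (medium containing 3 nM 6-alpha-fluorotestosterone), induced reporter transcripts were quantified by RT-PCR with capillary electrophoresis, relative to DMSO.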
# [17] = system: zebrafish Estrogen Receptor (ESR2B), gene 317733; test: ATG_zfER2b_XSP1: Attagene TRANS-FACTORIAL Multi-Species (XSP1) HepG2 Assay for zebrafish Estrogen Receptor (ESR2B) (AID 2283773; active means hit-call score of the fitted dose curve at least 0.9, where 1 is the maximum)
# Outline: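 Multiplexed TRANS format in transfected HepG2 liver cells, chimeric NR-Gal4 from zebrafish ESR2B. 24 h dosing; medium contains 3 nM 6-alpha-fluorotestosterone. mRNA induction by RT-PCR/CE, positive direction vs DMSO.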
# [18] = system: chicken Androgen Receptor (AR), gene 422165; test: ATG_chAR_XSP1: Attagene TRANS-FACTORIAL Multi-Species (XSP1) HepG2 Assay for chicken Androgen Receptor (AR) (AID 2283768; active means hit-call score of the fitted dose curve at least 0.9, where 1 is the maximum)
# Outline: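 Reporter mRNA read by RT-PCR with fluorescent labelling and capillary electrophoresis 24 h after chemical dosing of transiently transfected HepG2 cells. Chicken AR-Gal4 chimera, partially stimulated with 3 nM 6-alpha-fluorotestosterone; activity fitted upward relative to DMSO.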
# zebrafish Estrogen Receptor (ESR1), esr1 (gene 259252), sequence (P57717 whole entry, looked up, the tested form may be a part): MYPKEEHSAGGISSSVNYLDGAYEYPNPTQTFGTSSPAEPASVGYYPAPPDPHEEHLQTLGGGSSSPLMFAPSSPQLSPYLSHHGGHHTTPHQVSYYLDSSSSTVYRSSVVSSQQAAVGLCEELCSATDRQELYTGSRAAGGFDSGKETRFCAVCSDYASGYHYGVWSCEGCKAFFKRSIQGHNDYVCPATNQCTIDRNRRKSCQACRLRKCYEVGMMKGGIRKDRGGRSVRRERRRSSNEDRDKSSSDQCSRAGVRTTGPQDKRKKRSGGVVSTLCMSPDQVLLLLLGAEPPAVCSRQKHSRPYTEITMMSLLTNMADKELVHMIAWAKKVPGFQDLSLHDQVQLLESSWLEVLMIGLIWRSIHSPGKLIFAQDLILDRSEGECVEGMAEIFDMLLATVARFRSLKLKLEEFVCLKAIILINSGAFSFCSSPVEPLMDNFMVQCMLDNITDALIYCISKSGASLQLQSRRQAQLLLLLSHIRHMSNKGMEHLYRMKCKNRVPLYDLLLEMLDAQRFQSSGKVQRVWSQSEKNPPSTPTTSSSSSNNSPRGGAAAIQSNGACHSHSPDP
# Luciferin 4-monooxygenase (Photinus pyralis), sequence (P08659 whole entry, looked up): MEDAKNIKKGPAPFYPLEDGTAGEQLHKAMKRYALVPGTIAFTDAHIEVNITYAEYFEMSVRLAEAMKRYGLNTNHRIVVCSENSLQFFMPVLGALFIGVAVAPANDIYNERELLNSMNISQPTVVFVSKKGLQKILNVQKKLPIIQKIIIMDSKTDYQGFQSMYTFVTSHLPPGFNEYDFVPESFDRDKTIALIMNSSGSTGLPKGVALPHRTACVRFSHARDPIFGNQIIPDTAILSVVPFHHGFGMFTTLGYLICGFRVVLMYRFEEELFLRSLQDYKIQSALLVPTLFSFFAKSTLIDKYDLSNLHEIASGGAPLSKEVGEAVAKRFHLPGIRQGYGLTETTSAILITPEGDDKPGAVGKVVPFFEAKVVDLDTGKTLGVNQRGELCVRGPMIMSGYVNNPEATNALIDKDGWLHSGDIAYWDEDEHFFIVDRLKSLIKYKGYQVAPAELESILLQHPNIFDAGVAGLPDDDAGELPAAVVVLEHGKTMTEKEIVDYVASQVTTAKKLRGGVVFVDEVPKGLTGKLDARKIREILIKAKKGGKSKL
structure (smiles),measurement,setting,value
Cc1ccc(N)c(N)c1,AC50,[1],80.4 µM (active)
same,AC50,[2],18.9 µM (active)
same,AC50,[3],23.4 µM (active)
same,outcome,[4],inactive
same,outcome,[5],inactive
same,AC50,[6],0.334 µM (active)
CCC(C)c1ccc(O)cc1 (stereo unspecified),AC50,[1],60.3 µM (active)
same,outcome,[4],inactive
same,outcome,[6],inactive
Nc1ccc(Cl)cc1N,AC50,[1],15 µM (active)
same,outcome,[4],inactive
same,AC50,[6],9.28 µM (active)
CO[C@@H]1[C@H](OC(=O)NC(=O)CCl)CC[C@]2(CO2)[C@H]1[C@@]1(C)O[C@@H]1CC=C(C)C,outcome,[1],inactive
same,AC50,[2],0.0844 µM (active)
same,AC50,[3],0.039 µM (active)
same,outcome,[5],inactive
same,AC50,[7],1.63 nM (active) and 120 nM (active)
same,AC50,[8],0.00608 µM (active)
same,outcome,[8],inactive
same,outcome,[9],inactive
same,AC50,[10],22.8 nM (active) and 5 µM (active)
same,outcome,[11],inactive
same,outcome,[12],inactive
same,outcome,[13],inactive
same,outcome,[14],inactive
same,outcome,[6],inactive
Clc1ccc(C(c2ccc(Cl)cc2)C(Cl)(Cl)Cl)cc1,AC50,[1],3.44 µM (active)
same,outcome,[2],inactive
same,outcome,[3],inactive
same,outcome,[5],inactive
same,outcome,[15],inactive
same,AC50,[16],41.7 µM (active)
same,AC50,[17],1.95 µM (active)
Nc1ccc(N=Nc2ccccc2)cc1,AC50,[1],33.9 µM (active)
same,outcome,[4],inactive
same,outcome,[5],inactive
same,AC50,[6],3.16 µM (active)
CC(C)COC(=O)c1ccccc1C(=O)OCC(C)C,AC50,[1],2.53 µM (active)
same,AC50,[2],76.1 µM (active)
same,AC50,[3],33 µM (active)
same,outcome,[4],inactive
CCNS(=O)(=O)C(F)(F)C(F)(F)C(F)(F)C(F)(F)C(F)(F)C(F)(F)C(F)(F)C(F)(F)F,AC50,[1],43.5 µM (active)
Brc1ccc(Oc2ccccc2)cc1,AC50,[1],44.7 µM (active)
same,outcome,[2],inactive
same,outcome,[3],inactive
same,outcome,[4],inactive
Clc1ccc(C(c2ccc(Cl)cc2)C(Cl)Cl)cc1,AC50,[1],20.3 µM (active)
same,outcome,[2],inactive
same,outcome,[3],inactive
same,outcome,[16],inactive
same,AC50,[17],7.14 µM (active)
Cc1cc(N=Nc2ccccc2C)ccc1N,AC50,[1],7.92 µM (active)
same,outcome,[4],inactive
same,AC50,[6],3.76 µM (active)
COc1cc(C=O)cc2c1[C@H](COC(N)=O)[C@]1(OC(C)=O)ON2C[C@H]2[C@@H]1N2C(C)=O,outcome,[1],inactive
same,AC50,[2],0.00101 µM (active)
same,AC50,[3],0.0003 µM (active)
CCCCCOC(=O)c1ccccc1C(=O)OCCCCC,AC50,[1],4.55 µM (active)
same,outcome,[2],inactive
same,AC50,[3],19.8 µM (active)
same,outcome,[4],inactive
same,outcome,[5],inactive
same,outcome,[18],inactive
same,outcome,[15],inactive
same,outcome,[16],inactive
same,AC50,[17],40.7 µM (active)
